Results on 9 compounds are retold here after PubChem BioAssay (NCI).

Test in all cases: NCI-60 one-dose screen, 48 h (100 = growth as untreated, 0 = no growth, -100 = all killed)
Holding throughout (conditions): 10 µM unless noted

For test [1], the system named is SR leukemia.
Test [2] deals with RPMI-8226 leukemia.
The test system of test [3] is OVCAR-8 ovarian.
In test [4] the test system is OVCAR-5 ovarian.
Test [5] relates to OVCAR-4 ovarian.
The test system of test [6] is SK-OV-3 ovarian.
Test [7] deals with IGROV1 ovarian.
Test [8] deals with OVCAR-3 ovarian.
Test [9] concerns HS 578T breast.
For test [10], the system named is NCI/ADR-RES ovarian.
Test [11] has as its system T-47D breast.
Test [12] concerns BT-549 breast.
Test [13] deals with MDA-MB-435 melanoma.
The test system of test [14] is MCF7 breast.
Test [15] has as its system HCT-116 colon.
For test [16], the system named is HCC-2998 colon.
Test [17] deals with KM12 colon.
The subject of test [18] is SW-620 colon.

The panel holds about 83,000 compounds, 20% with a hit somewhere; the sample as a whole holds those more often.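 Method: cells in 96-well plates; compound added at one concentration; 48 h incubation; percent growth measured; values under 10 scored active.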 A number with no mark means an inactive call. Calls of active or inactive are those of the source.

Regarding `CN1C(=O)/C(=C/c2ccc(C(=O)Nc3ncc(Cc4cccc(C(F)(F)F)c4)s3)cc2)SC1=S`, the growth in test [1] is 52.6%; in test [2], 22.1%; in test [3], 59.8%; in [4], 60.8%; in [5], 34.4%; in test [6] it was 50.6%. The growth was 56.7% in test [7]; 71.1% in test [8]; 63.9% in test [9]; 33.4% in test [10]; 30% in [11]; 47.3% in test [12]. Besides, the growth in test [13] is -27.2% (active); in [14] it was 30.4%; in test [15] it was 43.7%; in test [16] it was 49.6%; in test [17], 28%.

`Cc1cc(NCCCNc2ccnc3cc(Cl)ccc23)nc(Nc2ccc(C(=O)N3CCCCC3)cc2)n1`: the growth in [1] is -31.8% (active); in [2], -11.1% (active); in [3] it was 25.4%; in [4], 71.6%; in test [5] it was 39.5%; in [6], 96.8%. Besides, the growth is 46.3% in test [7]; 18.8% in test [8]; 85.3% in [9]; 75.6% in test [10]; -32.8% (active) in test [11]; 69.8% in test [12]. In addition, the growth in [13] was -72.5% (active); in test [18] it was -0.272% (active); in test [14], 6.95% (active); in [16], 0.124% (active); in test [17], 26.1%.

In the case of `Cc1ccc2c(c1)sc1nc(-c3c[nH]c4ccccc34)c(Nc3ccccc3)n12`, the growth was 97.2% in test [1]; 102% in test [2]; 104% in test [3]; 105% in [4]; 95.8% in test [5]; -4.12% (active) in test [6]. In addition, the growth was 104% in test [7]; 99.2% in test [8]; 98.7% in test [9]; 104% in test [10]; 96% in test [11]; 98.5% in [12]. Moreover, the growth was 97% in [13]; 94.7% in test [18]; 98.4% in [14]; 106% in [16]; 105% in [17].

Turning to `C=C(C)[C@@H]1CC[C@]2(C)[C@H](C=CC3=C4C[C@@](C)(CO)CC[C@]4(C)CC[C@]32C)[C@@]1(C)CCCN`, the growth in test [1] is -31.4% (active); in test [2], -33.3% (active); in test [3], -38.7% (active); in test [4] it was 19.1%; in test [5], -55.4% (active); in test [6] it was 8.02% (active). Moreover, the growth in test [7] was 6.46% (active); in test [8], -58.8% (active); in test [9], -51.2% (active); in [10] it was -40.7% (active); in [11], -43.7% (active); in [12], 80%. In addition, the growth in [13] was -96.8% (active); in [18], -80.8% (active); in test [14], -78.5% (active); in test [16], -92% (active); in test [17], -71.7% (active).

Turning to `O=C(Nc1cccnc1Nc1ccccc1)c1cn(Cc2cccc(Oc3ccccc3)c2)nn1`, the growth is 26.6% in test [1]; 57.2% in test [2]; 71.4% in [3]; 103% in test [4]; 86.9% in test [5]; 77.1% in [6]. In addition, the growth was 78.1% in test [7]; 52.6% in test [8]; 40.8% in test [9]; 33.8% in [10]; 71.3% in [11]; 66.2% in test [12]. Besides, the growth in test [13] was -19.3% (active); in test [14], 23.5%; in test [15] it was 33.1%; in [16], 90.1%; in test [17], 35%.

In the case of `CS(=O)(=O)Nc1cc(-c2ccc3ncnc(Nc4ccc(OCc5ccccn5)c(Cl)c4)c3c2)cnc1Cl`, the growth was -5.01% (active) in test [1]; -50.3% (active) in test [2]; 14.4% in [3]; 12.5% in test [4]; 20.9% in test [5]; -27.1% (active) in test [6]. The growth was -30.6% (active) in test [7]; -19% (active) in [8]; -19.7% (active) in [9]; 77.7% in test [10]; -25.3% (active) in test [11]; -3.21% (active) in test [12]. For the same compound, the growth in [13] is 7.34% (active); in test [18] it was 5.12% (active); in [14], 4.74% (active); in test [16], 3.04% (active); in test [17] it was -5.09% (active).

Consider `O=C(NNc1nc2cc(F)ccc2n2c(CN3CCOCC3)ccc12)c1ccccc1`, for which the growth in test [1] was 3.49% (active); in test [2], 10.9%; in [3] it was 13.1%; in test [4] it was 28.9%; in test [5], -14.9% (active); in test [6], 27.5%. Besides, the growth in test [7] is 3.07% (active); in test [8], -8.34% (active); in test [9], 57.9%; in test [10], 5.25% (active); in test [11], 11.8%; in test [12], 25.7%. For the same compound, the growth in test [13] was 27.3%; in test [14] it was -6.31% (active); in [15], 0.232% (active); in test [16], 32.8%; in test [17], 12.2%.

On to `COc1ccc(-c2nc(SCC(=O)Nc3nc4ccc(C)cc4s3)[nH]c(=O)c2C#N)cc1OC`, for which the growth is 75.2% in test [1]; 110% in [2]; 101% in test [3]; 111% in test [4]; 105% in test [5]; 74.2% in [6]. Further, the growth in test [7] was 95.9%; in test [8], 112%; in [9], 87.4%; in test [10], 98.3%; in test [11], 94.8%; in [12], 97.8%. The growth in [13] was 101%; in test [14] it was 95.6%; in [15], 94.8%; in test [16], 105%; in [17] it was 102%.

Turning to `c1ccc(Cn2cc3c(c2-c2ccccc2)CCc2cnoc2-3)cc1`, the growth is 37.3% in test [1]; 46.7% in test [2]; 84.5% in test [3]; 96% in test [4]; 86.2% in test [5]; 88% in test [6]. The growth in [7] is 76.6%; in test [8], 56.7%; in test [9], 71.5%; in test [10] it was 40.6%; in [11], 67%; in [12], 64.1%. Moreover, the growth in test [13] is 13.5%; in [14] it was 51.3%; in test [15], 44.5%; in [16] it was 58.5%; in test [17], 27.7%.
